From PubChem BioAssay AID434958 (Southern Research Specialized Biocontainment Screening …, 2010)
In all, about 1,200 compounds went through this assay and about 400 (33%) were called active. How the calls were made is not given here. A selection follows. Where a call stands in place of a potency, no number is given. Potency and affinity values are given separately.

Experiment: mammalian cell cytotoxicity, dose response, cytotoxicity control (AID 434958);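 further: cells exposed to compound for 72 hours before readout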
Conditions: cytotoxicity counter-screen; series mostly up to 40 µM

| Compound | outcome |
| --- | --- |
| CCOC(=O)N1CCN(CC(=O)Nc2nnc(C(F)(F)F)s2)CC1 | inactive |
| COC(=O)N1C(=O)[C@](Cc2ccccc2)(c2ccccc2)N1C(=O)OC | inactive |
| CCC(=O)Nc1cc(OC)c(NC(=O)c2ccccc2)cc1OC | inactive |
| COc1ccc(Nc2cc(C(=O)NCc3ccco3)c3ccccc3n2)c(OC)c1 | inactive |
| CC(C)C(=O)Nc1ccc(NC(=S)NC(=O)c2ccc([N+](=O)[O-])cc2)cc1 | inactive |
| Cn1c(O)c(C2=c3ccccc3=NC2=O)[nH]c1=S | inactive |
| C=CCNC1=C(Cl)C(=O)N(c2cccc(Cl)c2Cl)C1=O | inactive |
| O=C(CN1C(=O)c2cccc([N+](=O)[O-])c2C1=O)N1CCN(c2ccc(F)cc2)CC1 | inactive |
| CCCn1nc2cc(C(=O)NCCCCc3ccccc3)ccc2c1OCC | inactive |
| Cc1cc(C)c(O)c(-c2cc(C(=O)NCc3ccccc3)[nH]n2)c1 | inactive |
| COCCCNc1nc(SCc2ccccc2)nc2sc3c(c12)CCC3 | inactive |
| CCC(CC)c1nnc(NC(=O)c2ccc(N3CCCCC3)c([N+](=O)[O-])c2)s1 | inactive |
| Cc1cc2ccccc2n1CCNC(=O)COc1ccccc1 | inactive |
| Cc1ccc(C(=O)NCCc2nnc3ccc(SCC(=O)Nc4ccccc4C)nn23)cc1 | inactive |
| CCN(CC)c1ccc(S(=O)(=O)N2CCOCC2)cc1NC(=O)CSc1cccc[n+]1[O-] | inactive |
| O=C(CNc1ccccc1Cl)Nc1cc(S(=O)(=O)N2CCOCC2)ccc1Cl | inactive |
| CC(=O)COc1ccc2c3c(c(=O)oc2c1C)CCCCC3 | inactive |
| CCOC(=O)Cn1nc(-c2ccc(C)cc2)c2ccccc2c1=O | inactive |
| CCOC(=O)C1CCN(C(=O)CCCCn2c(=O)[nH]c3ccccc3c2=O)CC1 | inactive |
| Cc1ccc(NC(=O)C2(c3ccccc3)CC2(Cl)Cl)cc1C (stereo not given) | inactive |
| CCOc1cc(/C=N\Nc2ccc([N+](=O)[O-])cc2)ccc1OCC(=O)Nc1ccc(C)c(C)c1 | inactive |
| Cc1ccccc1OCC(=O)Nc1ccccc1N1CCCCC1 | inactive |

| Compound | outcome |
| --- | --- |
| CN(C)C(=O)c1ccc(-n2nc(C(F)(F)F)c3c2CCCC3)cc1 | inactive |
| CC(=O)Nc1cccc(/C(C)=N/NC(N)=S)c1 | inactive |
| Cc1c(-c2ccccc2)cnc2c(C)cccc12 | inactive |
| Cc1cc(NC(=O)CSc2ncnc3c2cnn3-c2ccccc2)no1 | inactive |
| Cc1cc(NC(=O)COc2nnc(-c3ccccc3)c3ccccc23)no1 | inactive |
| CCOC(=O)c1ccc(C(=O)NNC(=O)C2CC=CCC2)cc1 (stereo not given) | inactive |
| O=C(Nc1ccccc1)c1c2c(nc3ccccc13)CCCC2 | inactive |
| CC12CCC(C/C1=N/NC(=O)Nc1ccccc1)C2(C)C (stereo not given) | inactive |
| Cc1cc(C)c(C)c(S(=O)(=O)N2C(=S)NC(=O)C2C(C)C)c1C (stereo not given) | inactive |
| O=C(c1cc2c(s1)CCCC2)n1cccn1 | inactive |
| O=C(CSc1nnc(SCc2ccc(Cl)cc2)s1)c1ccc2c(c1)OCO2 | inactive |
| O=C(N/N=C\c1cn[nH]c1-c1ccc(Cl)cc1)c1cccs1 | inactive |
| C=CCSc1nc2c(c(-c3ccsc3)c1C#N)CN(C)CC2 | inactive |
| O=C(NN1C(=O)C2C(C1=O)C1C=CC2C12CC2)c1ccncc1 (stereo not given) | inactive |
| O=c1[nH]c(CN(CCO)CCO)nc2c1C1(CCCCC1)Cc1ccccc1-2 | inactive |
| CN(/N=C/c1ccncc1)c1cnc2ccccc2n1 | inactive |
| c1ccc(-c2n[nH]c3c2CCC3)cc1 | inactive |
| CSc1ncnc2c1ccn2CC(=O)Nc1ccc(C)c(C)c1 | inactive |
| CCCOc1ccccc1NC(=O)/C=C/C(N)=O | inactive |
| CC(=O)OCC(=O)Nc1ccc(C(C)=O)cc1 | inactive |
| CC(C)(C)[C@@H]1C=C(C(=O)Nc2ccccc2)O[C@H](OCc2ccc(CO)cc2)C1 | inactive |
| Cc1cccnc1NC(=S)NC(=O)c1cncc(Br)c1 | inactive |

| Compound | outcome |
| --- | --- |
| COc1ccc(CNC(=O)C2CCN(S(=O)(=O)c3c(C)noc3/C=C/N(C)C)CC2)cc1 | inactive |
| CC(C)(C)C1CCC(OCC(O)CN2CCN(c3ccccn3)CC2)CC1 (stereo not given) | inactive |
| COc1ccc(-c2csc(-c3cccs3)n2)c(OC)c1 | inactive |
| CCC(=O)Oc1oc(-c2ccccc2)nc1C=Nc1ccc(C)cc1 | inactive |
| CCn1cc(C(=O)O)c(=O)c2cc(F)c(N3CCN(C(=S)NC(=O)c4ccccc4C)CC3)cc21 | inactive |
| COC(=O)c1cc(OC)c(OC)cc1NC(=S)N1CCN(C)CC1 | inactive |
| Cc1nnc(SCC2=C(C(=O)O)N3C(=O)C(NC(=O)COc4ccc(F)cc4)C3SC2)s1 (stereo not given) | inactive |
| COc1cc(C(=S)N2CCOCC2)ccc1OC(=O)c1ccc([N+](=O)[O-])cc1[N+](=O)[O-] | inactive |
| CC1CN(C(=S)NC(=O)c2cccc([N+](=O)[O-])c2)CC(C)O1 (stereo not given) | inactive |
| O=C(Oc1c(-c2ccccc2)c(=O)n2c3c(cccc13)CC2)c1cccc([N+](=O)[O-])c1 | inactive |
| COc1ccc(C(=O)Nc2cccc3c2CCCC3)c(OC)c1 | inactive |
| CN(C)c1ccc(/C=N/NC(N)=S)cc1[N+](=O)[O-] | inactive |
| O=C(CCCCCN1C(=O)c2cccc([N+](=O)[O-])c2C1=O)Nc1ccccc1F | inactive |
| CC(=O)NC(=S)Nc1ccc(NC(=O)c2cccs2)cc1 | inactive |
| CCN=c1scc(-c2ccccc2)n1/N=C/c1ccccn1 | inactive |
| CC1CCc2nc(NC(=O)C3COc4ccccc4O3)sc2C1 (stereo not given) | inactive |
| COc1ccc(CCNCc2csc3nc4ccccc4n23)cc1OC | inactive |
| Cc1cc(C)cc(NC(=S)NN)c1 | inactive |
| CSc1ccc(/C=C/C(=O)NC23CC4CC(CC(C4)C2)C3)cc1 | inactive |
| c1ccc(-c2cc3ccccc3[nH]2)cc1 | inactive |
| C/C(=N\NC(=O)c1cc2c(s1)CCC(C)C2)c1ccc[nH]1 (stereo not given) | inactive |
| Cc1cccc2c(C(=O)n3cccn3)cc(-c3ccccc3Cl)nc12 | inactive |

| Compound | outcome |
| --- | --- |
| O=C(Oc1c(-c2ccccc2)c(=O)n2c3c(cccc13)CC2)c1ccc(F)cc1 | inactive |
| COc1ccccc1-c1cc(C(=O)Nc2c(C)n(C)n(-c3ccccc3)c2=O)no1 | inactive |
| COc1ccc(OC)c(-c2cc(C(=O)Nc3c(C)n(C)n(-c4ccccc4)c3=O)no2)c1 | inactive |
| O=C(CCSc1ccc(Cl)c(Cl)c1)NC12CC3CC(CC(C3)C1)C2 | inactive |
| COc1ccnc(CS(=O)c2nc3cc(OC(F)F)ccc3[nH]2)c1OC (stereo not given) | inactive |
| O=C(CSc1ccc([N+](=O)[O-])cn1)Nc1ccc(N2CCOCC2)cc1 | inactive |
| CC(C(=O)Nc1cc([N+](=O)[O-])ccc1Cl)N1CCN(c2ccccc2O)CC1 (stereo not given) | inactive |
| O=C(Nc1ccccc1N1CCCC1)c1ccc2c(c1)OCO2 | inactive |
| O=C(Nc1ccc(N2CCCCC2)cc1)c1cc([N+](=O)[O-])cc([N+](=O)[O-])c1 | inactive |
| CCOC(=O)COc1ccc2nsnc2c1 | inactive |
| CN(C)c1ccc(N=Nc2cccc3ccoc23)cc1 | inactive |
| N#C/C(C(=O)NCc1ccco1)=C1/SC=C(c2ccccc2)N1c1ccccc1 | inactive |
| CCOc1ccc(-c2nc(-c3ccccc3C)no2)cc1 | inactive |
| COc1cc(NC(=S)NC(=O)c2ccco2)ccc1NC(=O)C(C)C | inactive |
| Cc1n[nH]c(C)c1CCCOc1ccccc1 | inactive |
| COc1cc(NC(=O)c2ccccc2)c(OC)cc1NC(=O)CN1CCOCC1 | inactive |
| COc1ccc(C(=O)CN(C(=O)c2ccc(Cl)cc2)N2C(=O)c3ccccc3C2=O)cc1 | inactive |
| COc1cc(NC(=O)c2ccccc2Cl)ccc1NC(=O)c1ccco1 | inactive |
| O=C(CN1CCN(S(=O)(=O)c2ccc(F)cc2)CC1)Nc1ccc2c(c1)OCCO2 | inactive |
| O=c1[nH]c(CSc2nnc3ccccn23)nc2ccccc12 | inactive |
| Cc1ccc(C(=O)NN2C(=O)/C(=C/c3cccn3C)SC2=S)cc1 | inactive |
| O=C(CCN1C(=O)/C(=C/c2ccccc2F)SC1=S)Nc1ccccn1 | inactive |

| Compound | outcome |
| --- | --- |
| CN(c1ccc(OCC(=O)Nc2ccc3[nH]c(=O)[nH]c3c2)cc1)S(=O)(=O)c1ccc(Cl)cc1 | inactive |
| CCN1C(=O)C(O)(CC(=O)c2ccc(-n3cccc3)cc2)c2ccccc21 (stereo not given) | inactive |
| NC(=O)Nc1ccc(C(=O)OCC(=O)Nc2ccc(Cl)cn2)cc1 | inactive |
| O=C(Cn1ncc2c3ccccc3n(Cc3ccccc3F)c2c1=O)NCCCN1CCCC1=O | inactive |
| CSc1nc(-c2ccc(Cl)cc2)nn1S(=O)(=O)c1ccccc1 | inactive |
| Cc1cccc(N2CCN(CC3CCCCC3)CC2)c1C | inactive |
| CCOC(=O)Cc1nc2ccccc2[nH]1 | inactive |
| COc1ccc(CNC(=O)c2sc3nc4c(c(C(F)(F)F)c3c2N)CCC4)cc1 | inactive |
| CCOC(=O)c1[nH]c2ccccc2c1NC(=O)Nc1ccc(OC)cc1 | inactive |
| O=C(O)CSc1ncnc2c1sc1nc(-c3ccccc3)c3c(c12)CCC3 | inactive |
| CC(C)(C)c1ccc(C(=O)Oc2ccc3c(c2)OCC3=O)cc1 | inactive |
| CS/C(N)=N/N=C/c1cc(Br)cc(Br)c1O | inactive |
| CCOC(=O)N1CCN(C(=O)CSc2nnc(-c3ccccc3OC)o2)CC1 | inactive |
| O=C(N/N=C/c1cccc(NC(=O)c2ccc(Cl)cc2)c1)c1cccc(O)c1 | inactive |
| NNC(=O)c1cccc(O)c1 | inactive |
| Cc1cc(C2C(=O)c3ccccc3C2=O)c(C)c(C)c1C | inactive |
| CCCCNC(=O)/C(=C/c1ccccc1)NC(C)=O | inactive |
| CCOC(=O)c1ccc(-c2ccc(C=O)o2)cc1 | inactive |
| COc1ccc([C@H]2CC(=O)C=C(/C=C/c3ccccc3)C2)cc1OC | inactive |
| NS(=O)(=O)c1cccnc1Nc1c(Cl)cccc1Cl | inactive |
| COCCSc1nc2sc3c(c2c(=O)n1-c1ccccc1)CCN(C)C3 | inactive |
| CCOC(=O)C1CCCN(c2ccc(NC(=O)c3snc4c(=O)[nH]cnc34)cc2)C1 (stereo not given) | inactive |
